The values below come from PubChem BioAssay (NCATS).

Experiment [1] in a line: AP1 Signaling Pathway (AID 357).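 Also: ME-180 reporter cells stimulated with EGF at its EC50 level; % is scaled to controls: 0 for no effect and ±100 for the full control effect.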 Summed up:
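First, ME-180 AP-1-bla cells were cultured overnight at 37 °C in low-serum Opti-MEM. Next, titrated compounds with EC50 EGF were incubated 5 hours. Finally, CCF4 was added for 2.5 hours and the 460/530 nm ratio recorded.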

Experiment [2] can be described thus: NFAT Signaling Pathway (AID 444).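 Also: carbachol stimulus at about its EC50 of 1 µM final; % is scaled to controls: 0 for no effect and ±100 for the full control effect.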 The conditions noted are these: Jurkat NFAT-bla M1, carbachol, beta-lactamase ratio, 5 h. Summed up:
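Jurkat cells carrying an NFAT-driven β-lactamase reporter and co-transfected muscarinic M1 receptor were treated with compound plus carbachol (1 uM final, an EC50 level) for 5 h at 37 °C. CCF4 loading followed for 1 h at RT; 460/530 nm ratio gave %activity.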

A short description of experiment [3]: Stat Signaling Pathway (AID 446).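 Also: ME-180 cervical cancer cells given 40 pM IL-6 alongside compound; SIE-controlled beta-lactamase reporter measured as 460/530 nm FRET emission ratio; % is scaled to controls: 0 for no effect and ±100 for the full control effect.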 The following applies: ME-180 SIE beta-lactamase reporter, IL-6 stimulated, 5 h; at 38 µM (top of the series) unless noted. In outline:
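Reporter line: ME-180 cervical carcinoma, SIE-beta-lactamase. Treatment: compound with 40 pM IL-6, 5 hrs, 37 C, in low-serum OPTI-MEM with 10 mM HEPES pH 7.3. Detection: 460/530 nm fluorescence.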

The target of experiment [4] is Glucocorticoid receptor (Homo sapiens) (UniProt P04150). Put plainly: GR-GFP Redistribution (AID 450;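 active = compounds whose dose series gives a full or clear partial fitted curve of increased nuclear translocation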; also: potency is read from the fitted curve at half-maximal effect). The following applies: U2OS GR-GFP nuclear translocation, laser cytometry, 2 h.
Glucocorticoid receptor (Homo sapiens), sequence (P04150 whole entry, looked up): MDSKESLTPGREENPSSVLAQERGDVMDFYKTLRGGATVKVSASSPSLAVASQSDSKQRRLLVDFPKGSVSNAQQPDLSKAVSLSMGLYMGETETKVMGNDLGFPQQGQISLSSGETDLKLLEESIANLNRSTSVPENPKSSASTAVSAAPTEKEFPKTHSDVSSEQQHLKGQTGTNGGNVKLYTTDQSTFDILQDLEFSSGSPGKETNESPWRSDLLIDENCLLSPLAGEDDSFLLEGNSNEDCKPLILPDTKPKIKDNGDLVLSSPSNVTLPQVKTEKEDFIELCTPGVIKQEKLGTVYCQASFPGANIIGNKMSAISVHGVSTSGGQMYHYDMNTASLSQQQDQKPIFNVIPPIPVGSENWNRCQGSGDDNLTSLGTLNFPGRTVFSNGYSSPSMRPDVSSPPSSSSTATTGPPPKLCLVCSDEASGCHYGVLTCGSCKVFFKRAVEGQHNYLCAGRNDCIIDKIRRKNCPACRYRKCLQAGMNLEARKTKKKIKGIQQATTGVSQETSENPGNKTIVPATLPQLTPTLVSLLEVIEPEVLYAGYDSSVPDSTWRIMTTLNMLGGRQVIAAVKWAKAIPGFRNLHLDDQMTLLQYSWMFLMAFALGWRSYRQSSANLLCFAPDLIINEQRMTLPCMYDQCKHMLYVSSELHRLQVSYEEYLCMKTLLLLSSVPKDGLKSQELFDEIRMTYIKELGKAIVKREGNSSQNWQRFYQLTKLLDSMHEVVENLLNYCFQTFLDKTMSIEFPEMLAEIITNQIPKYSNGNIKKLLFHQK
For experiment [5] the target is unchanged. Kind of experiment: GR-EFC Redistribution (AID 451; calls by dose curve; also: potency is read from the fitted curve at half-maximal effect). The following applies: CHO-K1 GR-EFC translocation, beta-gal luminescence, 2 h. Summed up:
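CHO-K1 cells stably expressing nuclear-localized β-gal enzyme acceptor and GR fused C-terminally to the enzyme donor fragment; ligand-driven nuclear translocation restores β-gal by complementation. Compounds titrated up to 46 uM final, 2 h at 37 °C; luminescence read.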

Experiment [6] concerns the target Mitogen-activated protein kinase 10 (Mus musculus) (UniProt Q61831). Put plainly: JNK3 AlphaScreen Assay (AID 530).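 Also: kinase came from lysate of stimulated human HepG2 cells; signal reports phosphorylation of biotinylated GST-cJun 1-79 at Ser73 with 10 µM ATP; % is scaled to controls: 0 for no effect and ±100 for the full control effect.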 In outline:
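Inhibitors reduce antibody binding to phosphorylated biotin-cJun, lowering AlphaScreen luminescence. Lysates from HepG2 cells pre-activated by IL-1beta plus TNF-alpha supplied JNK3; compounds were titrated.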

The target of experiment [7] is Cytochrome P450 1A2 (Homo sapiens) (UniProt P05177). Put plainly: p450-cyp1a2 (AID 410; calls by dose curve; also: potency is read from the fitted curve at half-maximal effect;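 as to activity change, negative = inhibition: -100% = full effect of reference inhibitor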). Summed up: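 20nM CYP1A2 with 100uM Luciferin-ME (at Km) in 100mM KPO4; compound preincubated 10 min, NADPH regeneration added, 60 min at room temperature. Luciferin quantified by luminescence after detection reagent; normalized to 57 uM furafylline.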
Cytochrome P450 1A2 (Homo sapiens), sequence (P05177 whole entry, looked up): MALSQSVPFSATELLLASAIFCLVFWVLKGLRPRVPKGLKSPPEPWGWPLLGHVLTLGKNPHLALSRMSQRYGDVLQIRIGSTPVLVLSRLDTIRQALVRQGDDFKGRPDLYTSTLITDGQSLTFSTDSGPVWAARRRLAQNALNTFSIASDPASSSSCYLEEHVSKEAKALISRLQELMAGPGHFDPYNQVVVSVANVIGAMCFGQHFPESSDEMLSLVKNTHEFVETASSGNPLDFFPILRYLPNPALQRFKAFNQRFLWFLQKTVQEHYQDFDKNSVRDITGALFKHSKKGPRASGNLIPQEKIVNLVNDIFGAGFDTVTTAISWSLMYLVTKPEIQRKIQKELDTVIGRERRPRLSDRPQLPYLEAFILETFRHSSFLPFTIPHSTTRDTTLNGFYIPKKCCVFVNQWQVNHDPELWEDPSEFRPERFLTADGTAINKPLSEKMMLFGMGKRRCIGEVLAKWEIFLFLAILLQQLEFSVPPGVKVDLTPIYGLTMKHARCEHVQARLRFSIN
Where [8] appears, read: at 38 µM (top of the series) unless noted.

“And” between values parts separate entries of the source, which are not always exact repeats. Identical values can stand only once. A number with no mark means an inactive call. Inconclusive results are not listed. The source made the active and inactive calls. Unless noted, calls follow the shape of the dose curve; as a rule, active = well fitted curve in either direction with a large enough effect (not every such curve was filed as active); inconclusive = small, poorly fitted or top-dose-only effect, or another doubt; inactive = flat fitted curve, though single readings scatter.

As for `Clc1ccc(N2C[C@H]3CC[C@@H](C2)N3)nn1`, in experiment [1], the compound was classed as inactive. The activity change, negative = inhibition in experiment [2] (setting [8]) was -11.9%. Moreover, the activity, negative = inhibition in experiment [3] was 37.1%. Also, the Potency in experiment [4] and in experiment [5] was more than 46 µM in each case.

Turning to `NC(N)=NOCC[C@H](N)C(=O)O`, the compound was called inactive in experiment [1] and in experiment [6]. Also, the activity change, negative = inhibition is -0.483% in experiment [2] (at 17.2 µM (top of the series)) and 17% in experiment [2] (at 38 µM (top of the series)). Further, the activity, negative = inhibition in experiment [3] is 4.59% [at 17.2 µM]. Besides, the Potency in experiment [4] was > 46 µM and > 20.6 µM; in experiment [5], > 46 µM and > 20.6 µM.

As to `COc1ccc(OC)c(C(O)C(C)N)c1` (configuration not stated), the call in experiment [1] was inactive. The activity, negative = inhibition in experiment [3] was 2.12% [at 17.2 µM]. Moreover, in experiment [4], the Potency is more than 20.6 µM.

For `CCCN1CCc2cc(O)cc3c2[C@H]1Cc1ccc(O)c(O)c1-3`, the compound was called inactive in experiment [1]. The Potency was 12.6 µM (active) in experiment [7], more than 46 µM in experiment [4] and more than 46 µM in experiment [5]. Besides, the activity, negative = inhibition in experiment [3] is 39.4%.

Take `C[N+](C)(C)CC#CCN1CCCC1=O`: the compound was called inactive in experiment [1] and in experiment [6]. The Potency result in experiment [7] was “inactive”. For the same compound, the Potency in experiment [4] and in experiment [5] was more than 46 µM in each case.

In the case of `C[C@@H](Cc1ccccc1)NCCC(c1ccccc1)c1ccccc1`, in experiment [1], the outcome was inactive. In experiment [3], the activity, negative = inhibition was -3.28% [at 17.2 µM].

For `CCCN(CCC)C1Cc2cc(OC)c(OC)cc2C1`, the outcome in experiment [1] and in experiment [6] was inactive. The Potency result in experiment [7] is “inactive”. For the same compound, the activity, negative = inhibition in experiment [3] is 21.3%. Besides, the Potency in experiment [4] and in experiment [5] was more than 46 µM each time.

As to `CCCCCCC(C)(C)c1ccc([C@@H]2C[C@H](O)CC[C@H]2CCCO)c(O)c1`, the call in experiment [1] and in experiment [6] was inactive. Further, in experiment [3], the activity, negative = inhibition was -25.8%. For the same compound, the Potency in experiment [4] and in experiment [5] was more than 46 µM throughout.

With `C[C@@H]1[C@@H]2Cc3ccc(O)cc3[C@@]1(C)CCN2CC1CC1`, the compound was called inactive in experiment [1]. Further, the Potency result in experiment [7] was “inactive”. In experiment [3], the activity, negative = inhibition is -18.1%. Moreover, the Potency in experiment [4] and in experiment [5] was more than 46 µM in each case.

In the case of `CN1[C@@H]2CC[C@H]1CC(OC1c3ccccc3CCc3ccccc31)C2` (some centres not stated), in experiment [7], the Potency result is “inactive”. In experiment [2] (setting [8]), the activity change, negative = inhibition was -67.9% [at 17.2 µM] (active). For the same compound, the activity, negative = inhibition in experiment [3] was 5.86% [at 17.2 µM]. The Potency in experiment [4] and in experiment [5] was more than 20.6 µM each time.

Regarding `C[N+]1(C)[C@@H]2CC[C@H]1CC(OC(=O)c1c[nH]c3ccccc13)C2` (some centres not stated), in experiment [1], the outcome was inactive. In addition, the Potency result in experiment [7] is “inactive”. For the same compound, the Potency in experiment [4] and in experiment [5] was more than 46 µM in each case.

Consider `CC(C)(C)c1cc(C=C(C#N)C#N)cc(C(C)(C)C)c1O`, for which the call in experiment [1] was inactive. The Potency in experiment [7] is 10 µM (active); in experiment [4], more than 46 µM; in experiment [5], more than 46 µM. In experiment [2] (setting [8]), the activity change, negative = inhibition is -108% (active).

As to `C[N+](C)(C)CC#CCOC(=O)Nc1cccc(Cl)c1`, the compound was classed as inactive in experiment [1]. In addition, the activity change, negative = inhibition in experiment [2] (setting [8]) was 11.3%. Further, the activity, negative = inhibition in experiment [3] was -8.8%. Moreover, the Potency in experiment [4] and in experiment [5] was more than 46 µM throughout.
